Assay results from PubChem BioAssay (NCATS).
Inconclusive results are not listed. Unmarked numbers belong to inactive results. The call rests on the fitted dose curve; in most records, active means well fitted inhibition curve with a large enough effect; inconclusive means small, poorly fitted or top-dose-only effect; inactive means flat fitted curve, though single readings scatter.

test system: KB-3-1; experiment: Cytotoxic Profiling of Annotated Libraries Using Quantitative High-Throughput Screening (AID 1296008); conditions: Five cell lines viability, CellTiter-Glo ATP luminescence, 48-72 h, active compounds read low; further: nearly all actives have a fitted effect of over 60% in size
In short: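 Compounds were pin-transferred onto cells and incubated 48 or 72 hr at 37 degree Celsius, 95% humidity. CellTiter-Glo was added, plates sat 10 min at room temperature, then ATP-coupled luminescence was imaged as the viability read-out.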
On the % scale 0 is the no-effect control and ±100 the full control effect.

Compared with `C/C=C1\[C@H]2C=C(C)C[C@]1(N)c1ccc(=O)[nH]c1C2`, `Cc1ccc2c(c1)c1c3n2CCNC3CCC1` (centres undefined) is higher in max response: -3.64% for the first, -0.231% for the second.

First: C=CCOc1ccccc1OCC(O)CNC(C)C (centres undefined)
Second: COc1ccccc1OCC(O)CO (centres undefined)
The max response of the first is lower: -1.61% for the first, 4.34% for the second.

First: CCCNC(C)C(=O)Nc1c(C)csc1C(=O)OC (centres undefined)
Second: CCOC(=O)OC(C)OC(=O)[C@@H]1N2C(=O)[C@@H](NC(=O)[C@H](N)c3ccccc3)[C@H]2SC1(C)C (some centres undefined)
The max response of the first is lower: -16.9% for the first, -3.71% for the second.

First: CN[C@@H]1[C@H](O)[C@H](NC)[C@H]2O[C@@]3(O)C(=O)C[C@@H](C)O[C@H]3O[C@@H]2[C@H]1O
Second: CN[C@@H]1[C@@H](O)[C@@H](O[C@@H]2[C@H](O)[C@H](O[C@H]3OC(CN)=CC[C@H]3N)[C@@H](N)C[C@H]2N)OCC1(C)O (some centres undefined)
The max response of the first is lower: 16.3% for the first, 25.6% for the second.

Going from `CC(=O)N[C@@H](CC(C)C)C(=O)O` to `NC(=O)N[C@@H](CCC(=O)O)C(=O)O`, the max response falls from -12.6% to -19.7%.

Going from `CC(=O)OCC(=O)[C@@]1(O)CC[C@H]2[C@@H]3CCC4=CC(=O)C=C[C@]4(C)[C@@]3(F)[C@@H](O)C[C@@]21C` to `CC1(C)S[C@@H]2[C@H](N=CN3CCCCCC3)C(=O)N2[C@H]1C(=O)O`, the max response falls from 29.8% to -4.82%.

First: O=C(O)C(S)C(S)C(=O)O (centres undefined)
Second: CC[C@H](C)[C@H](N)C(=O)O
The max response of the first is lower: -23% for the first, -15.9% for the second.

Going from `NS(=O)(=O)c1cc(C2(O)NC(=O)c3ccccc32)ccc1Cl` (centres undefined) to `CC1(c2ccccc2)OC(C(=O)O)=CC1=O` (centres undefined), the max response rises from -1.8% to 17.3%.

First: C[N+]1(C)CCCC(OC(=O)C(O)(c2ccccc2)c2ccccc2)C1 (centres undefined)
Second: OC(CCN1CCCC1)(c1ccccc1)C1CCCCC1 (centres undefined)
The max response of the first is higher: -3.88% for the first, -9.13% for the second.

Going from `C1CCN2C[C@@H]3C[C@@H](CN4CCCC[C@@H]34)[C@H]2C1` to `C=CCN1C[C@H](C(=O)N(CCCN(C)C)C(=O)NCC)C[C@@H]2c3cccc4[nH]cc(c34)C[C@H]21`, the max response rises from 4.47% to 6.36%.

First: CCCCCOC(=O)Nc1nc(=O)n([C@@H]2O[C@H](C)[C@@H](O)[C@H]2O)cc1F
Second: O=c1[nH]c(=O)n([C@H]2C[C@H](O)[C@@H](CO)O2)cc1I
The max response of the first is lower: -8.69% for the first, 5.94% for the second.

Going from `CCN[C@H]1CN(CCCOC)S(=O)(=O)c2sc(S(N)(=O)=O)cc21` to `C[C@]1(Cn2ccnn2)[C@H](C(=O)O)N2C(=O)C[C@H]2S1(=O)=O`, the max response falls from 14.5% to 13.6%.

Going from `NC(=O)NC1NC(=O)NC1=O` (centres undefined) to `CN1C(=O)CC(c2ccccc2)C1=O` (centres undefined), the max response rises from -5.62% to 0.936%.

Compared with `CCC(C)(CN(C)C)OC(=O)c1ccccc1` (centres undefined), `CO[C@@]1(NC(=O)C(C(=O)O)c2ccc(O)cc2)C(=O)N2C(C(=O)O)=C(CSc3nnnn3C)CO[C@@H]21` (some centres undefined) is higher in max response: 0.865% for the first, 4.1% for the second.

`CC(=O)N1C[C@H](O)C[C@H]1C(=O)O` gave a max response of 8.51%.
